The panel holds about 83,000 compounds, 20% with a hit somewhere; the sample as a whole holds those more often.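 In brief: 96-well plates, 48 h treatment, single concentration, percent growth endpoint.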 Values without a mark were called inactive. Activity calls are given as the source filed them. Rule for the calls: active = growth percent below 10; inactive = the rest.
Key:
Experiment in all cases: NCI-60 one-dose screen, 48 h (100 = growth as untreated, 0 = no growth, -100 = all killed)
Conditions in all cases: 10 µM unless noted
RPMI-8226 leukemia = system: RPMI-8226 leukemia
OVCAR-8 ovarian = system: OVCAR-8 ovarian
OVCAR-5 ovarian = system: OVCAR-5 ovarian
OVCAR-4 ovarian = system: OVCAR-4 ovarian
SK-OV-3 ovarian = system: SK-OV-3 ovarian
IGROV1 ovarian = system: IGROV1 ovarian
OVCAR-3 ovarian = system: OVCAR-3 ovarian
HS 578T breast = system: HS 578T breast
NCI/ADR-RES ovarian = system: NCI/ADR-RES ovarian

C=C1C(=O)O[C@H]2[C@H]1CC/C(Cn1cc(CNCCc3c[nH]c4ccc(Cl)cc34)nn1)=C\CC[C@@]1(C)O[C@@H]21
growth (RPMI-8226 leukemia): 9.44% (active)
growth (OVCAR-8 ovarian): 59.6%
growth (OVCAR-5 ovarian): 83.5%
growth (OVCAR-4 ovarian): 41.7%
growth (SK-OV-3 ovarian): 72.6%
growth (IGROV1 ovarian): 2.11% (active)
growth (OVCAR-3 ovarian): 11.9%
growth (HS 578T breast): 83.4%
growth (NCI/ADR-RES ovarian): 102%

N#Cc1cccc(-c2nc3ccccn3c2NCCN2CCOCC2)c1
growth (RPMI-8226 leukemia): 90.4%
growth (OVCAR-8 ovarian): 90.7%
growth (OVCAR-5 ovarian): 94.4%
growth (OVCAR-4 ovarian): 30%
growth (SK-OV-3 ovarian): 86.3%
growth (IGROV1 ovarian): 97.8%
growth (OVCAR-3 ovarian): 96.9%
growth (HS 578T breast): 96.2%
growth (NCI/ADR-RES ovarian): 98.2%

C#C[C@]1(O)CC[C@H]2[C@@H]3CC=C4c5sc(N=C(N)N)nc5CC[C@]4(C)[C@H]3CC[C@@]21C
growth (RPMI-8226 leukemia): -29% (active)
growth (OVCAR-8 ovarian): 10.1%
growth (OVCAR-5 ovarian): 28%
growth (OVCAR-4 ovarian): 29%
growth (SK-OV-3 ovarian): -57.2% (active)
growth (IGROV1 ovarian): 14.4%
growth (OVCAR-3 ovarian): -44.2% (active)
growth (HS 578T breast): -39.2% (active)
growth (NCI/ADR-RES ovarian): 29.8%

C=C(C)[C@@H]1CC[C@]2(CO)CC[C@]3(C)[C@H](CC[C@@H]4[C@@]5(C)C=C(C#N)C(=O)C(C)(C)[C@@H]5CC[C@]43C)[C@@H]12
growth (RPMI-8226 leukemia): -20.9% (active)
growth (OVCAR-8 ovarian): 22.2%
growth (OVCAR-5 ovarian): 36.3%
growth (OVCAR-4 ovarian): 26.9%
growth (SK-OV-3 ovarian): 37.9%
growth (IGROV1 ovarian): 24.1%
growth (OVCAR-3 ovarian): -49.2% (active)
growth (HS 578T breast): 29.3%
growth (NCI/ADR-RES ovarian): 13.1%

CN1CCN(C(=O)[C@@]2(C)CC[C@]3(C)CC[C@]4(C)C(=CC[C@@H]5[C@@]6(C)C/C(=C/c7ccncc7)C(=O)C(C)(C)[C@@H]6CC[C@]54C)[C@@H]3C2)CC1
growth (RPMI-8226 leukemia): 12.8%
growth (OVCAR-8 ovarian): 50.9%
growth (OVCAR-5 ovarian): 88.2%
growth (OVCAR-4 ovarian): 37.9%
growth (SK-OV-3 ovarian): 55.2%
growth (IGROV1 ovarian): 56.7%
growth (OVCAR-3 ovarian): 50.7%
growth (HS 578T breast): 54%
growth (NCI/ADR-RES ovarian): 62.1%

COc1cccc(-c2nc3sccn3c2-c2ccnc(NCCNS(=O)(=O)c3c(Cl)cccc3Cl)c2)c1
growth (RPMI-8226 leukemia): 15.1%
growth (OVCAR-8 ovarian): 39%
growth (OVCAR-5 ovarian): 90.9%
growth (OVCAR-4 ovarian): 59.7%
growth (SK-OV-3 ovarian): 89.5%
growth (IGROV1 ovarian): 57.2%
growth (OVCAR-3 ovarian): 70.8%
growth (HS 578T breast): 87.8%
growth (NCI/ADR-RES ovarian): 36.6%

CCCn1nc(-c2ccccc2)c2c(-c3ccccc3)onc2c1=O
growth (RPMI-8226 leukemia): 70.2%
growth (OVCAR-8 ovarian): 102%
growth (OVCAR-5 ovarian): 87.7%
growth (OVCAR-4 ovarian): 79.7%
growth (SK-OV-3 ovarian): 83.6%
growth (IGROV1 ovarian): 72.5%
growth (OVCAR-3 ovarian): 91.8%
growth (HS 578T breast): 67.7%
growth (NCI/ADR-RES ovarian): 68.5%

Cn1cc(Nc2nccc(-c3ccc(N4CCCC4)c(C#N)c3)n2)cn1
growth (RPMI-8226 leukemia): 27.1%
growth (OVCAR-8 ovarian): 47.3%
growth (OVCAR-5 ovarian): 88%
growth (OVCAR-4 ovarian): 53.7%
growth (SK-OV-3 ovarian): 18.4%
growth (IGROV1 ovarian): 25.3%
growth (OVCAR-3 ovarian): 32.1%
growth (HS 578T breast): 32.5%
growth (NCI/ADR-RES ovarian): 42.2%

NC(=O)c1c(NC(=O)c2ccccn2)sc2c1CCC(=O)C2
growth (RPMI-8226 leukemia): 1.88% (active)
growth (OVCAR-8 ovarian): 14.2%
growth (OVCAR-5 ovarian): 21.5%
growth (OVCAR-4 ovarian): -7.1% (active)
growth (SK-OV-3 ovarian): 95.6%
growth (IGROV1 ovarian): 29.9%
growth (OVCAR-3 ovarian): 7.94% (active)
growth (HS 578T breast): 25.1%
growth (NCI/ADR-RES ovarian): 17.6%

COc1ccc(-n2ncn(CCCCCCn3cnn(-c4ccc(OC)cc4)c3=O)c2=O)cc1
growth (RPMI-8226 leukemia): 78.3%
growth (OVCAR-8 ovarian): 95.2%
growth (OVCAR-5 ovarian): 101%
growth (OVCAR-4 ovarian): 84.5%
growth (SK-OV-3 ovarian): 99.5%
growth (IGROV1 ovarian): 90.6%
growth (OVCAR-3 ovarian): 98.4%
growth (HS 578T breast): 93.9%
growth (NCI/ADR-RES ovarian): 89%

CS(=O)(=O)c1ccc(N/N=C/c2c(-c3ccc(S(C)(=O)=O)cc3)[nH]c3ccc(F)cc23)cc1
growth (RPMI-8226 leukemia): -41.7% (active)
growth (OVCAR-8 ovarian): 26.1%
growth (OVCAR-5 ovarian): 75.1%
growth (OVCAR-4 ovarian): 40.2%
growth (SK-OV-3 ovarian): 54.6%
growth (IGROV1 ovarian): 35.4%
growth (OVCAR-3 ovarian): 41.7%
growth (HS 578T breast): 5.71% (active)
growth (NCI/ADR-RES ovarian): 91.5%

CS(=O)(=O)c1ccc(-c2[nH]c3ccc(F)cc3c2/C=N/NC(N)=S)cc1
growth (RPMI-8226 leukemia): 12%
growth (OVCAR-8 ovarian): 20.8%
growth (OVCAR-5 ovarian): 28.2%
growth (OVCAR-4 ovarian): 50%
growth (SK-OV-3 ovarian): 13.4%
growth (IGROV1 ovarian): 29%
growth (OVCAR-3 ovarian): 11.8%
growth (HS 578T breast): 28%
growth (NCI/ADR-RES ovarian): 11.1%

c1ccc2c(c1)ncn2-c1nc2ccccc2n2c1nc1ccccc12
growth (RPMI-8226 leukemia): 81.7%
growth (OVCAR-8 ovarian): 80.5%
growth (OVCAR-5 ovarian): 81%
growth (OVCAR-4 ovarian): 67.9%
growth (SK-OV-3 ovarian): 69.2%
growth (IGROV1 ovarian): 51.4%
growth (OVCAR-3 ovarian): 89.6%
growth (HS 578T breast): 83.8%
growth (NCI/ADR-RES ovarian): 87%

c1ccc2c(c1)nc(-n1ccnc1)c1nc3ccccc3n12
growth (RPMI-8226 leukemia): 77.9%
growth (OVCAR-8 ovarian): 30.4%
growth (OVCAR-5 ovarian): 82.4%
growth (OVCAR-4 ovarian): 68%
growth (SK-OV-3 ovarian): 21.5%
growth (IGROV1 ovarian): 52.5%
growth (OVCAR-3 ovarian): 78.1%
growth (HS 578T breast): 70.3%
growth (NCI/ADR-RES ovarian): 49.2%

C=C(CNCCc1ccc(O)cc1)[C@@H]1CC[C@]2(COC3CCCCO3)CC[C@]3(C)[C@H](CC[C@@H]4[C@@]5(C)CCC(N)C(C)(C)[C@@H]5CC[C@]43C)[C@@H]12 (stereo partly drawn)
growth (RPMI-8226 leukemia): -64.9% (active)
growth (OVCAR-8 ovarian): -61.6% (active)
growth (OVCAR-5 ovarian): -90.6% (active)
growth (OVCAR-4 ovarian): -77.5% (active)
growth (SK-OV-3 ovarian): -95.1% (active)
growth (IGROV1 ovarian): -82.1% (active)
growth (OVCAR-3 ovarian): -87% (active)
growth (HS 578T breast): -49.5% (active)
growth (NCI/ADR-RES ovarian): -67.1% (active)

COc1ccc(Oc2nc(Nc3ccc(N4CCOCC4)nc3)ncc2NC(=O)c2cc(OC)cc(OC)c2)cc1
growth (RPMI-8226 leukemia): 49%
growth (OVCAR-8 ovarian): 77.8%
growth (OVCAR-5 ovarian): 105%
growth (OVCAR-4 ovarian): 78.2%
growth (SK-OV-3 ovarian): 88.6%
growth (IGROV1 ovarian): 80%
growth (OVCAR-3 ovarian): 82.7%
growth (HS 578T breast): 86.8%
growth (NCI/ADR-RES ovarian): 76%

Nc1ccc(S(=O)(=O)Nc2ccsc2-c2nc(-c3ccccc3)no2)cc1
growth (RPMI-8226 leukemia): 65.8%
growth (OVCAR-8 ovarian): 59.7%
growth (OVCAR-5 ovarian): 87.5%
growth (OVCAR-4 ovarian): 81.9%
growth (SK-OV-3 ovarian): 62.3%
growth (IGROV1 ovarian): 64.7%
growth (OVCAR-3 ovarian): 36.8%
growth (HS 578T breast): 56.4%
growth (NCI/ADR-RES ovarian): 54.6%

— PubChem BioAssay (NCI)
